Compound activity from PubChem BioAssay.
Rows were chosen to be rich in hits. Some 6.7% of all compounds tested hit in one or more screens of this group.
T cruzi growth-1 – inhibitors of T. cruzi proliferation; inhibition, % at 8.34 µM; hit rate 5.9% among 77,000; T. cruzi beta-gal in NIH3T3, GalScreen luminescence, 90 h; AID 624255;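 active means mean inhibition above about 93%, with at least 55% of replicates each passing it, limit read from the data, passing the limit was not always enough; inconclusive means only one of those two conditions holds; inactive means neither condition holds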
C diff HTS – C. difficile growth inhibition; Clostridium difficile clinical isolate growth, OD600, 24 h; hits give low values; growth activity, negative = inhibition, % at 16 µg/mL (by protocol); hit rate 0.25% among 86,000; AID 1259249;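 active means mean growth activity at or below -80% and every replicate also at or below -80%; inconclusive means mean at or below -80% but some replicate above -80%; inactive means mean growth activity above -80%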
Pf Dd2 inh – blocks growth of Plasmodium falciparum Dd2 parasites. P. falciparum Dd2 growth, SYBR Green, 72 h; hits give low values. activity change, % at 10 µM. hit rate 2.3% among 94,000. AID 1159554; in the data active means activity change below about -80%; inconclusive means no clear call, values can overlap the other calls
T cruzi growth-2 – inhibitors of T. cruzi proliferation; AID 651739; inhibition, % at 8.35 µM; T. cruzi beta-gal in NIH3T3, GalScreen luminescence, 90 h; hit rate 72% among 5,600; shares compounds with T cruzi growth-1;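 active means mean replicate inhibition above about 95% and at least 55% of replicates individually reaching it, limit read from the data; inconclusive means only one of the two criteria is met; inactive means neither criterion is met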
T cruzi growth-3 – inhibitors of T. cruzi proliferation; shares compounds with T cruzi growth-1; T. cruzi beta-gal in NIH3T3, GalScreen luminescence, 90 h; inhibition, % at 2.09 µM; hit rate 21% among 5,600;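 active means mean inhibition above about 95%, with at least 55% of replicates also reaching it, limit read from the data; inconclusive means meets just one of the two conditions; inactive means meets neither condition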
3T3 cytotox – NIH/3T3 (mouse) viability loss; NIH/3T3 viability, CellTiter-Glo ATP luminescence, 90 h; AID 651742; hit rate 14% among 5,600; shares compounds with T cruzi growth-1; cytotoxicity (signal decrease), % at 8.35 µM;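 active means mean signal decrease across replicates above about 35% based on untreated-well scatter, with enough replicates individually passing, limit read from the data; inconclusive means no rule stated though some were filed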
3T3 cytotox 2 – cytotoxicity in mouse NIH/3T3 fibroblasts. AID 651744. shares compounds with T cruzi growth-1. NIH/3T3 viability, CellTiter-Glo ATP luminescence, 90 h. inhibition, % at 24.9 µM. hit rate 56% among 5,600;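 active means mean loss of cell viability signal at or above a set limit, and enough replicates individually reaching it; inconclusive means meets only the mean limit or only the replicate share; inactive means meets neither condition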
Hits are given with their value; . = inactive; ? = inconclusive; / = no result given.

SMILES | T cruzi growth-1 | C diff HTS | Pf Dd2 inh | T cruzi growth-2 | T cruzi growth-3 | 3T3 cytotox | 3T3 cytotox 2
CC(C)CC#Cc1cnc2c(c1)C(=O)N([C@H](C)CO)C[C@H](C)[C@@H](CN(C)C(=O)c1cnccn1)O2 | . | . | . | / | / | / | /
CN(C)CC(=O)N1CCCCN2[C@H](CO)[C@H](c3ccc(-c4cccnc4)cc3)[C@H]2C1 | 108 | . | . | . | . | . | .
COc1ccc2c3c([nH]c2c1)[C@@H](CO)N(C(=O)NC(C)C)CC31CN(C(=O)C2CCCCC2)C1 | / | . | . | / | / | / | /
Cc1noc(C)c1S(=O)(=O)N(C)C[C@H]1OCCCC[C@@H](C)Oc2ccc(NS(=O)(=O)c3ccc(F)cc3)cc2C(=O)N([C@@H](C)CO)C[C@H]1C | 97 | . | . | 103 | . | . | .
O=C(C1CC1)N1CCCCN2[C@@H](CO)[C@@H](c3ccc(-c4ccncc4)cc3)[C@@H]2C1 | . | . | . | / | / | / | /
O=C(C[C@H]1CC[C@@H]2[C@H](COC[C@@H](O)CN2C(=O)Nc2cc(Cl)cc(Cl)c2)O1)N1CCOCC1 | . | . | / | / | / | / | /
COc1ccc(NC(=O)Nc2ccc3c(c2)CC(=O)N([C@@H](C)CO)C[C@@H](C)[C@H](CN(C)C(=O)Nc2ccccc2)O3)cc1 | / | . | . | / | / | / | /
C[C@@H]1CCCCO[C@@H](CN(C)C(=O)NC2CCCCC2)[C@@H](C)CN([C@H](C)CO)C(=O)c2cc(NC(=O)Nc3ccc(C(F)(F)F)cc3)ccc2O1 | . | . | . | / | / | / | /
CCC(=O)N1CC2(C1)CN(Cc1cccc(Cl)c1)[C@@H](CO)c1c2c2ccc(OC)cc2n1C | / | . | . | / | / | / | /
C[C@H]1CN([C@@H](C)CO)C(=O)c2c(c3ccccc3n2C)-c2ccccc2CO[C@H]1CN(C)Cc1cccnc1 | ? | . | . | . | . | 37 | 63
C[C@@H]1CN([C@@H](C)CO)S(=O)(=O)c2ccc(C3=CCCCC3)cc2O[C@H]1CN(C)CC1CCCC1 | 123.3 | . | . | 102.4 | . | 120.2 | 105.5
CCS(=O)(=O)NCC[C@H]1CC[C@@H](NC(=O)C2CCC2)[C@H](CO)O1 | / | . | . | / | / | / | /
C[C@@H]1CN([C@H](C)CO)C(=O)c2cc(C3=CCCCC3)cnc2O[C@@H]1CN(C)C(=O)c1cccnc1 | / | . | . | / | / | / | /
C[C@H](CO)N1C[C@H](C)[C@H](CN(C)C(=O)c2ccncc2)Oc2cc(/C=C/c3ccccc3)ccc2S1(=O)=O | 103 | . | . | 97 | . | . | 59
CN(C)CC#Cc1cccc(-c2nc(C(=O)N3CCN(C)CC3)cc3c2[C@@H](CCO)N(S(=O)C(C)(C)C)C3)c1 (stereo partly drawn) | . | / | . | / | / | / | /
C[C@H]1CCCCO[C@H](CN(C)C(=O)C2CCCCC2)[C@@H](C)CN([C@@H](C)CO)C(=O)c2cc(NS(=O)(=O)c3ccc(Cl)cc3)ccc2O1 | ? | . | . | 104 | . | . | 99
C[C@H](CO)N1C[C@H](C)[C@@H](CN(C)C)Oc2ncc(C#Cc3ccccc3F)cc2C1=O | . | . | . | / | / | / | /
COc1ccc(NC(=O)N2CCCCN3[C@H](CO)[C@H](c4ccc(C#CCC(C)C)cc4)[C@@H]3C2)cc1 | 121 | . | -90 | 108 | 96 | ? | 83
C[C@@H]1CN([C@@H](C)CO)C(=O)c2cccc(NC(=O)c3ccc(-c4nccs4)cc3)c2O[C@@H]1CN(C)Cc1ccccc1 | . | . | . | / | / | / | /
CC(=O)[C@]12O[C@@]3(COC[C@H](c4ccccc4)N3C1=O)[C@H]1C(=O)N(c3ccccc3)C(=O)[C@H]12 | / | . | / | / | / | / | /
CNC(=O)C[C@H]1CC[C@@H]2[C@H](COc3ccc(NC(=O)Nc4c(C)noc4C)cc3C(=O)N2C)O1 | . | . | . | / | / | / | /
O=C(C[C@@H]1C[C@@H]2c3cc(NC(=O)CC4CC4)ccc3O[C@@H]2[C@H](CO)O1)NCCN1CCCCC1 | . | . | . | / | / | / | /
Cc1noc(C)c1NC(=O)NCC[C@H]1CC[C@@H](NC(=O)Nc2cccc(F)c2)[C@H](CO)O1 | . | . | . | / | / | / | /
